According to ChEMBL document CHEMBL3988442, “University of Dundee, Small-Polar-MMV Screening Library” (2021):
For some of these results: Measured potencies and affinities stand elsewhere.

Tests used:
Set-up in all cases: scale not given: direction of the effect not stated beside the values
[1] = molecular target: Protein translocase subunit SecA (Escherichia coli (strain K12)) (UniProt P10408); assay: Assay to Identify E. coli SecA ATPase Inhibitors; format: functional; conditions: 30 µM
[2] = molecular target: T1, Ubiquitin-activating enzyme e1, putative (Leishmania donovani (strain BPK282A1)) (UniProt E9BSI1); assay: Leishmania donovani Ubiquitin Activating Enzyme (LdE1); format: functional; conditions: 30 µM
T1 sequence (whole entry): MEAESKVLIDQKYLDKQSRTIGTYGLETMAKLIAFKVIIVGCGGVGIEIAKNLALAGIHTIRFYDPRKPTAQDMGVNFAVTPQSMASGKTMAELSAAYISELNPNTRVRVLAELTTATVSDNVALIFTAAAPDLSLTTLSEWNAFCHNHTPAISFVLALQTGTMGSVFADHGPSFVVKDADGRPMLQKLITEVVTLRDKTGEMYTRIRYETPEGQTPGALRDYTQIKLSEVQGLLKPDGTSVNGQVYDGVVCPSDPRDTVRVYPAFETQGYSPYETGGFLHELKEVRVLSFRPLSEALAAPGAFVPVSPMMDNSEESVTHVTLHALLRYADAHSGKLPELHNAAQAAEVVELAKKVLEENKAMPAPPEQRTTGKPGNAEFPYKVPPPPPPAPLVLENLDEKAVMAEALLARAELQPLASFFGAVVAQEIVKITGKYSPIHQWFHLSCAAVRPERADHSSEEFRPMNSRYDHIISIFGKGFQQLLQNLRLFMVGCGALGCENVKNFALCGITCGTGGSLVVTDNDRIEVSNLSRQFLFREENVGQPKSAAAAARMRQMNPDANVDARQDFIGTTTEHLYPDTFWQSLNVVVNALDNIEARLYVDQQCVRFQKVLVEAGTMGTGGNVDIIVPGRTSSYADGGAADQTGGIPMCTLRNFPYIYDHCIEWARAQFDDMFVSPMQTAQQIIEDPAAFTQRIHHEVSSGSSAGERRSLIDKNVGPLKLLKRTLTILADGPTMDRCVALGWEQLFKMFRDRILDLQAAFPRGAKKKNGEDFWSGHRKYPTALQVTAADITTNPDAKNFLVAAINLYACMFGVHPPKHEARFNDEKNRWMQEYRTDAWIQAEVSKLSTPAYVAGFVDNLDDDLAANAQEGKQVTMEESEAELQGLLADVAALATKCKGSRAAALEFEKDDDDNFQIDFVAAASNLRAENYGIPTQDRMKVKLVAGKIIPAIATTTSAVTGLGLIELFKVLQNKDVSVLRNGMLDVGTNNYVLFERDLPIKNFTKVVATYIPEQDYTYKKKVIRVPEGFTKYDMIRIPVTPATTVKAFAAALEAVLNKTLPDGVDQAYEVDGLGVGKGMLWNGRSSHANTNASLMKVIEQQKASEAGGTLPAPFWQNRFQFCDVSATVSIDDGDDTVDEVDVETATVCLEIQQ

[3] = molecular target: AMP-activated protein kinase, AMPK (Homo sapiens) (UniProt P54646+O43741+P54619+Q9UGJ0+Q9Y478+Q13131+Q9UGI9); assay: AMP-dependent Kinase enzyme assay. An in vitro enzyme assay that detects ADP turnover that is directly proportional to AMPK activity. This uses naive AMPK that is activated during the assay with MK-8722; format: functional; conditions: 30 µM
[4] = molecular target: Sialic acid-binding Ig-like lectin 9 (Homo sapiens) (UniProt Q9Y336); assay: Hs-Siglec9 ALPHAscreen SOP 20170721; conditions: 10 µM
[5] = test system: Trypanosoma cruzi; assay: Trypanosoma cruzi phosphomannomutase and mannose-1-phosphate guanylyltransferase assay; format: functional; conditions: 10 µM
[6] = molecular target: T2, Arginase-2, mitochondrial (Homo sapiens) (UniProt P78540); assay: in vitro enzyme assay to detect the production of urea directly proportional to the activity of Arginase II; format: functional; conditions: 33.3 µM; also: in the data most compounds retested in dose-response had high values
T2 sequence (whole entry): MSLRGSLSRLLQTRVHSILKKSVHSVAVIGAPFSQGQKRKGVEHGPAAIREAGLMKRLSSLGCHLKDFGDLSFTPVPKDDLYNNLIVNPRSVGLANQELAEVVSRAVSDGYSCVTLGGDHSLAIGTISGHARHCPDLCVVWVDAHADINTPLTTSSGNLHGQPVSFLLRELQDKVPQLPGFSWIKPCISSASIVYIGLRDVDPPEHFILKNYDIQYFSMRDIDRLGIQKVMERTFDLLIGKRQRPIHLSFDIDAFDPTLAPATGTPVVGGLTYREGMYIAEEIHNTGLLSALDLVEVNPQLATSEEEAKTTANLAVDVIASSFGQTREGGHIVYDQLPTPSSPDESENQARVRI

[7] = molecular target: T3, Proteasome subunit beta (Trypanosoma cruzi) (UniProt O96673); assay: Trypanosoma cruzi proteasome chymotrypsin-like activity (TcProtChymo) assay.; also: in the data most compounds retested in dose-response had high values; format: functional; conditions: 9.37 µM
T3 sequence (whole entry): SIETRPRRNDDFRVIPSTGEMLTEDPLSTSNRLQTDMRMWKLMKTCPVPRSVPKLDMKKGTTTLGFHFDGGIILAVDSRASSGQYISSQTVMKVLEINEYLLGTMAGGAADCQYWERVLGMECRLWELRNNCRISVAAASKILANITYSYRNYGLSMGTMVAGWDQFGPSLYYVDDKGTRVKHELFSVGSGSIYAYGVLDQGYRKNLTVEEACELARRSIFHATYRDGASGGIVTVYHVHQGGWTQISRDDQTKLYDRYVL

[8] = species: Homo sapiens; assay: To identify inhibition of the IFN signalling (Jak-Stat) pathway via expression of an eGFP reporter gene under the control of an IFN-stimulated response element (ISRE) containing MxA promoter.; format: functional; conditions: 30 µM
[9] = molecular target: T4, Tyrosyl-tRNA synthetase, putative (Trypanosoma cruzi (strain CL Brener)) (UniProt Q4DSP6); assay: Trypanosoma cruzi tyrosyl tRNA synthetase (TcYRS) _High Tyrosine SOP; format: functional; conditions: 30 µM; also: in the data most compounds retested in dose-response had high values
T4 sequence (whole entry): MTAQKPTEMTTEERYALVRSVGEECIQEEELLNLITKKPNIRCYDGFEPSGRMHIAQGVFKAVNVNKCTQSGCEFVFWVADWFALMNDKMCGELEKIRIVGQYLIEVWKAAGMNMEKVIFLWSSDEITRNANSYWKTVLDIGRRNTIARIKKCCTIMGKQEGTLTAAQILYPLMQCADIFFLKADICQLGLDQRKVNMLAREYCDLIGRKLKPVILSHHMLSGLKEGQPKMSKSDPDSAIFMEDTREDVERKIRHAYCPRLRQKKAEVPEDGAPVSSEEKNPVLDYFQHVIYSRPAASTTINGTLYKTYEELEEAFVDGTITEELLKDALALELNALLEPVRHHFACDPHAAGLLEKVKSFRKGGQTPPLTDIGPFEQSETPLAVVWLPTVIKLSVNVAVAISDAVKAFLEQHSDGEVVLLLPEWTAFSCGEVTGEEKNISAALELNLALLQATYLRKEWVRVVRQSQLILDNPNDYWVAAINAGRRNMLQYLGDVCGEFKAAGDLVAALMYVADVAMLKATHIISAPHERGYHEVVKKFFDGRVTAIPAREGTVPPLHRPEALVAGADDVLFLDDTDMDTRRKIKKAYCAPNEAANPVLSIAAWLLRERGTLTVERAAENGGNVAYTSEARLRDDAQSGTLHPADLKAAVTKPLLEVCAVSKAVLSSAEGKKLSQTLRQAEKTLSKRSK

[10] = molecular target: T4, Tyrosyl-tRNA synthetase, putative (Trypanosoma cruzi (strain CL Brener)); assay: Trypanosoma cruzi tyrosyl tRNA synthetase (TcYRS) SOP; format: functional; conditions: 30 µM
[11] = molecular target: Chromo domain-containing protein 1 (Saccharomyces cerevisiae (strain ATCC 204508 / S288c) (Baker's yeast)) (UniProt P32657); assay: ScCHD-1 Enzyme Inhibition Assay; format: functional; conditions: 30 µM; also: in the data most compounds retested in dose-response had high values
Chain of Chromo domain-containing protein 1 (Saccharomyces cerevisiae (strain ATCC 204508 / S288c) (Baker's yeast)) (P32657 whole entry, the tested form may be a part): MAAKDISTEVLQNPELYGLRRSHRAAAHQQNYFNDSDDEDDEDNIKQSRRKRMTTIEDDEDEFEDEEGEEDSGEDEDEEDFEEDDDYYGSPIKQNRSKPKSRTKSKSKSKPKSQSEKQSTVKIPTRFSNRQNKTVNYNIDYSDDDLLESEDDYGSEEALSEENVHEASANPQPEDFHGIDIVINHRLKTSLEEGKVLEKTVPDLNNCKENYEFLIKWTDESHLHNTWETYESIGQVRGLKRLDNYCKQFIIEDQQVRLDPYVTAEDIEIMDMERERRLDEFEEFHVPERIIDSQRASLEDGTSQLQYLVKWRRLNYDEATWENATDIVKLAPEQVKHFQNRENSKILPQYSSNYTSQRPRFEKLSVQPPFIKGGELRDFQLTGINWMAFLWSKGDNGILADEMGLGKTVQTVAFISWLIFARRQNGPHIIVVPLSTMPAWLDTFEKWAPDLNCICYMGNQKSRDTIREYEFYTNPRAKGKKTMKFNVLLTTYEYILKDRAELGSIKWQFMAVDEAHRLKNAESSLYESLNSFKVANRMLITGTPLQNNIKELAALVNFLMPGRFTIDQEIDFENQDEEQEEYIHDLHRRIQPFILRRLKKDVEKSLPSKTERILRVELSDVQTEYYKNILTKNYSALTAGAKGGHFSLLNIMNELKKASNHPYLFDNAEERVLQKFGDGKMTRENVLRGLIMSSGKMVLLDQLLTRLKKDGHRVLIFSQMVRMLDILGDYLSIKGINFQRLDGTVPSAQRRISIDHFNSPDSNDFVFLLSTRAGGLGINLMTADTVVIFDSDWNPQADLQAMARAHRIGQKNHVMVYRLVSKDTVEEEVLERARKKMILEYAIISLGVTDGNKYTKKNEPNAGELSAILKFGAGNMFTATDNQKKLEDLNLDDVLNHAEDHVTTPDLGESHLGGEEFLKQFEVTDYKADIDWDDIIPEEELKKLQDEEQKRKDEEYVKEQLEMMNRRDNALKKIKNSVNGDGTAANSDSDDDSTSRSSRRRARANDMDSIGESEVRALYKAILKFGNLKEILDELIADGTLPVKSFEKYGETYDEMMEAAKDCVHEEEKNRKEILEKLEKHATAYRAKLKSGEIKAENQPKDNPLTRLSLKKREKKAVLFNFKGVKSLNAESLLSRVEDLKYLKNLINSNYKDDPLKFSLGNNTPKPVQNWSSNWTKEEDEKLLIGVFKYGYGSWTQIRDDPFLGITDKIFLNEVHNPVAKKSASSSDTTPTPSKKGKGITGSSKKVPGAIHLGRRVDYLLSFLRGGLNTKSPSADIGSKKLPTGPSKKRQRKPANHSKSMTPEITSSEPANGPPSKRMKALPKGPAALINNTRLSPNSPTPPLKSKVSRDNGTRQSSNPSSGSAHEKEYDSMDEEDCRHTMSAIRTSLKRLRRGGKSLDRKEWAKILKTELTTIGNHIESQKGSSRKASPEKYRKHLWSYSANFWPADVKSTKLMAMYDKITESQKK

Chain of Protein translocase subunit SecA (Escherichia coli (strain K12)) (P10408 whole entry): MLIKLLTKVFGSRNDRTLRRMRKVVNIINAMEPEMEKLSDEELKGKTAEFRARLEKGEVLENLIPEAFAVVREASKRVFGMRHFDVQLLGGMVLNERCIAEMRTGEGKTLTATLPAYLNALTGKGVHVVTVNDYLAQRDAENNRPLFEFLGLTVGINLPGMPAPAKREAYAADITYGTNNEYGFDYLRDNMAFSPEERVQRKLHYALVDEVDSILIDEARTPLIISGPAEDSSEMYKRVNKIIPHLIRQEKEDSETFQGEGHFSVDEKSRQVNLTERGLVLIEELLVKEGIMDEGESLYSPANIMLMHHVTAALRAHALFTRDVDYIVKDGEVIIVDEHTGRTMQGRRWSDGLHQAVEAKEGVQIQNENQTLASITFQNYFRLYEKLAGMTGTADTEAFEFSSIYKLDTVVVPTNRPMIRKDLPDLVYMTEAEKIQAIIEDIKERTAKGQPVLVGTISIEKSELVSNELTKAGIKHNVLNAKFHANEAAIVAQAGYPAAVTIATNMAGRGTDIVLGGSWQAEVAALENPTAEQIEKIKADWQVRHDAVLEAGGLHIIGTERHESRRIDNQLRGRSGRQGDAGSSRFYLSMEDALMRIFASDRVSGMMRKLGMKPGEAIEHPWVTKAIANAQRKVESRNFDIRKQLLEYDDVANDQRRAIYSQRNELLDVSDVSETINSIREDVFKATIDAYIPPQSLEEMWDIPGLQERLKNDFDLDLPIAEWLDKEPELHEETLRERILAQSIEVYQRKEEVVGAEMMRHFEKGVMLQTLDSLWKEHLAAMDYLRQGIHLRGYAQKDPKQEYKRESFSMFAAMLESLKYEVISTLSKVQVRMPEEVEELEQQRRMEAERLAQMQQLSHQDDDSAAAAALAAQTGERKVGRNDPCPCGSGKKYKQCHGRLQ
Chain of Sialic acid-binding Ig-like lectin 9 (Homo sapiens) (Q9Y336 whole entry): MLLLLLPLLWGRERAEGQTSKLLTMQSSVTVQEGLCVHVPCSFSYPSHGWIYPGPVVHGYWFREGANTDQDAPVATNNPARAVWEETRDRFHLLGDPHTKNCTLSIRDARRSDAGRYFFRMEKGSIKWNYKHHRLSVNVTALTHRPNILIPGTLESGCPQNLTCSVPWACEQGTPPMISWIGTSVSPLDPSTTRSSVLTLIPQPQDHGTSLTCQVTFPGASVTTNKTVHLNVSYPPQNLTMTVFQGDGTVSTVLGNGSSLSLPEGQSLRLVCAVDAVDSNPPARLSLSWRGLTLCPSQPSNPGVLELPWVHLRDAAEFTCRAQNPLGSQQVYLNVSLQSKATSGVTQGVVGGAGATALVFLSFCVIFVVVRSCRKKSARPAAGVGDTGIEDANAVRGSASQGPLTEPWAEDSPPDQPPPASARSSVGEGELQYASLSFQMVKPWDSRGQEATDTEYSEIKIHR

Row | Structure (SMILES) | Percent Effect [1] [%] | Percent Effect [2] [%] | Percent Effect [3] [%] | Percent Effect [4] [%] | Percent Effect [5] [%] | Percent Effect [6] [%] | Percent Effect [7] [%] | Percent Effect [8] [%] | Percent Effect [9] [%] | Percent Effect [10] [%] | Percent Effect [11] [%]
1 | CCN1CCC(NC(=O)CN2CCc3c(ncn3C)C2)CC1 | -4.55 | 6.33 | -3.84 | -0.206 | -3.59 | 6.24 | 9.43 | 10.1 | -7.29 | 0 | -5.67
2 | O=C(Nc1ccc(N2CCCC2)nc1)N1CCc2sccc2C1 | -5.59 | 2.7 | 0.616 | 0.939 | -8.59 | -0.833 | 22.1 | 7.44 | 13.9 | 13.4 | 1.64
3 | CCC(=O)Nc1ccc2c(c1)CN(C(=O)c1ccco1)CC2 | -1.48 | 15.6 | 8.06 | -13 | -1.48 | -1.94 | 9.4 | 33.1 | 3.17 | 14.1 | -8.67
4 | Cn1cccc1C(=O)N1CCc2ncc(Cn3cccn3)n2CC1 | -5.21 | 10.7 | -0.846 | -1.04 | 2.32 | -43.2 | 0.513 | -2.01 | 2.08 | 2.5 | -3.31
5 | CC(=O)N1CCN(C(=O)C(C)n2cncn2)CC1 (stereo not drawn) | -3.75 | 8.86 | 5.62 | 3.27 | 1.13 | -1.5 | 10.3 | 1.42 | 5.21 | 12.7 | -21.9
6 | O=C(CN1CCCCC1C1OCCO1)Nc1ccc(F)c(F)c1 (stereo not drawn) | -3.75 | 5.41 | 1.85 | -4.88 | -1.95 | 0 | 6.68 | 17.6 | 1.98 | 6.1 | 2.05
7 | CC(C)(C)C(=O)NCCc1ccn(-c2ccccc2)n1 | -5.41 | 13.9 | 0.882 | 2.89 | -0.923 | 4.09 | 8.92 | 2.37 | 4.17 | 17.7 | -30
8 | CC(C)NC(=O)N1CC[C@@H]2CN(Cc3ccccc3)S(=O)(=O)[C@@H]2CC1 | -7.87 | -13.5 | 131 | -3.29 | -6.16 | 0.319 | 6.09 | 29.7 | -5.41 | -5.13 | -1.09
